Experimental data reported in PubChem BioAssay (NCATS).
Several values for one entry are separate records, joined by “and”; a condition that tells them apart may be missing. Identical values can stand only once. Records with an inconclusive call do not appear. Where a call stands in place of a potency, no number is given. Unmarked numbers belong to inactive results. Activity calls are given as the source filed them. Calls follow the shape of the dose curve; as a rule, active = well fitted curve in the direction sought with a large enough effect; inconclusive = small, poorly fitted or top-dose-only effect, or another doubt; inactive = no such curve, though single readings can be large; an effect the other way counts as inactive or inconclusive.

Tests used:
[1] = target: Cellular tumor antigen p53 (Homo sapiens) (UniProt P04637); test: Primary qHTS for small molecule compounds that upregulate eGFP-tagged delta133p53alpha (in N-terminal) cells. (AID 2060322); details: NCI-H358 eGFP-delta133p53alpha fluorescence, 24 h; activation: stronger effect = higher value; also: nearly all actives have a fitted effect of over 75% in size; also: potency is read from the fitted curve at half-maximal effect;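 as to activation: cells pre-induced with doxycycline then dosed without doxycycline; series mostly up to about 56 µM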
Sequence of Cellular tumor antigen p53 (Homo sapiens) (P04637 whole entry, looked up): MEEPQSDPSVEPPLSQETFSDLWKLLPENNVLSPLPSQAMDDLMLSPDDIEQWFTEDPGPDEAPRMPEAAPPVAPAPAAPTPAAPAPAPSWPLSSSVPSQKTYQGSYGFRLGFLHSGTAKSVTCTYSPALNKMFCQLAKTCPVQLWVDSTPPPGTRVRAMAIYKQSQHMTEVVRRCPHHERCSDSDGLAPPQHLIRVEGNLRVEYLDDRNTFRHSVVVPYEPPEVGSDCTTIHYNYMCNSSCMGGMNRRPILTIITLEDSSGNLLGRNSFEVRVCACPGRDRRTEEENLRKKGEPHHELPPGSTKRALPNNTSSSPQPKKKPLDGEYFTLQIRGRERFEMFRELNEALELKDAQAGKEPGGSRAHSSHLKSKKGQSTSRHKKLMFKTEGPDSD
In short: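 NCI-H358 cells pre-induced 24 h with 10 ng/ml doxycycline for eGFP-delta133p53alpha, plated dox-free and exposed 24 h at 37C to titrated compounds. Fixed, Hoechst-stained; gated GFP peak intensity by laser scanning cytometry, normalized to DMSO (0%) and 57.5 uM 5-azacytidine (100%).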

[2] = target: Aldehyde dehydrogenase, mitochondrial (Homo sapiens) (UniProt P05091); test: qHTS for Inhibitors of the Aldehyde Dehydrogenase Family (ALDH2) Primary screen (AID 2061308); also: nearly all actives have a fitted effect of over 55% in size
[3] = target: Retinaldehyde dehydrogenase 3 (Homo sapiens) (UniProt P47895); test: qHTS for Inhibitors of the Aldehyde Dehydrogenase Family (ALDH1A3) Primary screen (AID 2061315)

| SMILES | Potency [1] | Potency [2] | Potency [3] | activation [1] | activity change, negative = inhibition [2] | activity change, negative = inhibition [3] |
| --- | --- | --- | --- | --- | --- | --- |
| CCN1CCN(Cc2ccc(-c3cc4c(NC(C)c5ccccc5)ncnc4[nH]3)cc2)CC1 (stereo not given) | 26.9 µM (active) | inactive | inactive |  |  |  |
| C=CC(C)(C)C12CC3C(=O)NC(Cc4cnc[nH]4)C(=O)N3C1Nc1ccccc12 (stereo not given) |  | inactive | inactive | 13.4% |  |  |
| O=C(O)CC(CCc1ccccc1)OC1OC(CO)C(O)C(O)C1O (stereo not given) |  | inactive | inactive | 3.57% |  |  |
| C=C1C(=O)O[C@@H]2CC(C)=C([C@@H](C)CCCOC(C)=O)[C@@H](O)[C@H]12 |  | inactive | inactive | 28.6% |  |  |
| COc1ccc(C[C@H]2COC(=O)[C@@H]2Cc2ccc(O[C@@H]3O[C@H](CO)[C@@H](O)[C@H](O)[C@H]3O)c(OC)c2)cc1OC |  | inactive | inactive | 15.2% |  |  |
| CC1(C)CC[C@]2(C(=O)O[C@@H]3O[C@H](CO)[C@@H](O)[C@H](O)[C@H]3O)CC[C@]3(C)C(=CCC4[C@@]5(C)C[C@@H](O)[C@H](O)[C@@](C)(CO)C5CC[C@]43C)C2C1 (stereo not given in full) |  | inactive | inactive | 8.4% |  |  |
| COc1cc(/C=C/C(=O)OC2CC(C)=C(C(=O)O)/C2=C/CO[C@@H]2O[C@H](CO)[C@@H](O)[C@H](O)[C@H]2O)ccc1O (stereo not given in full) |  | inactive | inactive | -8.93% |  |  |
| C=CC(C)(C)c1[nH]c2cc3c(cc2c1CC1NC(=O)C2CCCN2C1=O)C=CC(C)(C)O3 (stereo not given) |  | inactive | inactive | -13% |  |  |
| COC(=O)N1CCC(n2ncc3c(N4CCOCC4)nc(-c4ccc(NC(=O)Nc5ccc(CO)cc5)cc4)nc32)CC1 | 21.3 µM (active) | inactive | inactive |  |  |  |
| C/C=C/C1=CC2=CC(=O)C(C)(O)C(OC(=O)c3c(C)cc(O)cc3O)C2CO1 (stereo not given) |  | inactive | inactive | -12.2% |  |  |
| CC(C(=O)O)c1ccc(/C=C2\CCCCC2=O)cc1 (stereo not given) |  | inactive | inactive | -13.4% |  |  |
| CC1(C)CCC2(C(=O)O)CCC3(C)C(=CCC4C5(C)CCC(O)C(C)(CO)C5C(O)CC43C)C2C1 (stereo not given) |  | inactive | inactive | -18.8% |  |  |
| C=C1CCC2[C@@](C)(C(=O)O)CCC[C@@]2(C)[C@@H]1CCc1ccoc1 (stereo not given in full) |  | inactive | inactive | 1.79% |  |  |
| CC(=O)/C=C/C1C(C)CC(O[C@@H]2O[C@H](CO)[C@@H](O)[C@H](O)[C@H]2O)CC1(C)C (stereo not given in full) |  | inactive | inactive | -0.893% |  |  |
| CC1(C(=O)O)CCCC2(C)C1CCC13CC(CCC21)C1(CO)OC31 (stereo not given) |  | inactive | inactive | -9.16% |  |  |
| CC(=O)O[C@@H]1C[C@@]23C[C@@]24CC[C@H](O[C@@H]2OC[C@H](O)[C@H](O)[C@H]2O)C(C)(C)[C@@H]4CC[C@H]3[C@]2(C)[C@@H](O)C34O[C@H](C[C@@H](C)[C@@H]3[C@@]12C)[C@@H](C(C)(C)O)O4 | 3.79 µM (active) | inactive | inactive |  |  |  |
| C=CC(=O)Nc1cc(Nc2nccc(-c3c[nH]c4ccccc34)n2)c(OC)cc1N(C)CCN(C)C | 10.7 µM (active) | inactive | inactive |  |  |  |
| Cc1ccc(C)c(NS(=O)(=O)c2cc(C(=O)Nc3ccccc3-c3ccccc3)ccc2C)c1 |  | inactive | inactive | 1.67% |  |  |
| CC1=C2C[C@@]3(C)C(CCC[C@@H]3C)C(O)C2(O)OC1=O (stereo not given in full) |  | inactive | inactive | 0% |  |  |
| CC1=C2C(O)C(=O)OC(c3ccoc3)C2(C)CCC1O (stereo not given) |  | inactive | inactive | -16% |  |  |
| CNC12CC3C[C@@](C)(C1)C[C@](C)(C3)C2 |  | inactive | inactive | -6.33% |  |  |
| CCOc1nc2cccc(C(=O)O)c2n1Cc1ccc(-c2ccccc2-c2nn[nH]n2)cc1 |  | inactive | inactive | -1.69% and 19.6% |  |  |
| CC1C(O)C(O)C2C(C(=O)OCCc3ccc(O)cc3)=COC(O[C@@H]3O[C@H](CO)[C@@H](O)[C@H](O)[C@H]3O)C12 (stereo not given in full) |  | inactive | inactive | 11.5% |  |  |
| NC(=O)C1=CC2C3C=CC2C(OC3=O)O1 (stereo not given) |  | inactive | inactive | 27.5% |  |  |
| C[C@H]1O[C@@H](O[C@H]2CC[C@@]3(C)C(CC[C@]4(C)C3CC=C3C5CC(C)(C)CC[C@]5(C(=O)O)CC[C@]34C(=O)O)C2(C)C)[C@H](O)[C@@H](O)[C@@H]1O (stereo not given in full) |  | inactive | inactive | -12.2% |  |  |
| C=C1CC2[C@@]3(C)C=CC(=O)C(C)(C)C3=C(O)C(=O)[C@@]2(C)C2(C(=O)OC)C(=O)C(C)OC(=O)[C@@]12C (stereo not given in full) |  | inactive | inactive | -3.82% |  |  |
| CC[C@]12CCCN3CCc4c(n(c5ccccc45)C(=O)C1)[C@@H]32 | 13.8 µM (active) and 10.7 µM (active) | inactive | inactive |  |  |  |
| CC(=O)NCc1cccc(OC[C@@H](O)CNCCc2ccc(NS(=O)(=O)c3ccccc3)cc2)c1 |  | inactive | inactive | 8.93% |  |  |

| SMILES | Potency [1] | Potency [2] | Potency [3] | activation [1] | activity change, negative = inhibition [2] | activity change, negative = inhibition [3] |
| --- | --- | --- | --- | --- | --- | --- |
| COC(=O)C1=CO[C@@H](O[C@@H]2O[C@H](CO)[C@@H](O)[C@H](O)[C@H]2O)[C@@H]2[C@@](C)(O)[C@@H](OC(=O)/C=C/c3ccc(O)cc3)C[C@]12O |  | inactive | inactive | -0.763% |  |  |
| COc1ccccc1-c1cc(Nc2cccc(CS(N)(=O)=O)c2)ncn1 | 8.49 µM (active) | inactive | inactive |  |  |  |
| C=CC1(C)CC2CCC3C(C)(C(=O)O)CCCC3(C)C2=CC1=O (stereo not given) |  | inactive | inactive | -16% |  |  |
| O=c1c2ccccc2nc2n1CCC2O (stereo not given) |  | inactive | inactive | -3.82% |  |  |
| COc1c2ccoc2nc2c(OC)c(O[C@@H]3O[C@@H](C)[C@H](O)[C@@H](O[C@@H]4O[C@H](CO)[C@@H](O)[C@H](O)[C@H]4O)[C@H]3OC(C)=O)ccc12 |  | inactive | inactive | 27.7% |  |  |
| CC1=CC2(O)/C=C/C(C)(O)CC(O)/C=C/C(=O)OC23C(=O)NC(CC(C)C)C3C1C (stereo not given) |  | inactive | inactive | -2.29% |  |  |
| OC1COC(OCC2OC(OCCc3ccccc3)C(O)C(O)C2O)C(O)C1O (stereo not given) |  | inactive | inactive | -11.5% |  |  |
| O=S(=O)(c1ccccc1)c1cnc2c(N3CCNCC3)cccc2c1 |  | inactive | inactive | 27% |  |  |
| CN(C)CC1CCn2c(c(C3=C(c4cn(C)c5ccccc45)C(=O)NC3=O)c3ccccc32)C1 (stereo not given) | 34.3 µM (active) | inactive | inactive |  |  |  |
| CC/C=C\C[C@H]1C(=O)C=C[C@@H]1CCCCCCCC(=O)O |  | inactive | inactive | -8.93% |  |  |
| CC1(C)CCC2(C(=O)OC3OC(CO)C(O)C(O)C3O)CCC3(C)C(=CCC4C5(C)CCC(OC6OC(C(=O)O)C(OC7OC(CO)C(O)C(O)C7O)C(OC7OC(CO)C(O)C(O)C7O)C6O)C(C)(C)C5CCC43C)C2C1 (stereo not given) |  | inactive | inactive | -5.34% |  |  |
| O=C(O)/C=C/c1ccc(O)c(O[C@@H]2O[C@H](CO)[C@@H](O)[C@H](O)[C@H]2O)c1 |  | inactive | inactive | 16% |  |  |
| C[C@@H]1O[C@@H](O[C@H]2[C@H](O[C@H]3[C@H](O[C@H]4CC[C@@]5(C)C(CC[C@]6(C)C5CC=C5[C@@H]7CC(C)(C)C[C@@H](O)[C@]7(C)CC[C@]56C)[C@@]4(C)CO)O[C@H](C(=O)O)[C@@H](O)[C@@H]3O)OC[C@H](O)[C@@H]2O)[C@H](O)[C@H](O)[C@H]1O (stereo not given in full) |  | inactive | inactive | 3.82% |  |  |
| NC(=O)[C@H](Cc1ccccc1)NC(=O)[C@H](CCCN=C(N)N)NC(=O)C12CC3CC(CC(C3)C1)C2 |  |  |  | -9% | 0.973% [at 11.2 µM] | -5.76% [at 11.2 µM] |
| COC(=O)C(CC1(O)c2ccccc2N2C(=O)C(CC(C)C)NC21)n1cnc2ccccc2c1=O (stereo not given) |  | inactive | inactive | -1.53% |  |  |
| CCOc1ccc(S(=O)(=O)n2c(C)nc3ccccc32)cc1 |  | inactive | inactive | -4.33% |  |  |
| COC(=O)C(C)C1CCC2(C)C(=O)C=CC(C)(O)C2C1O (stereo not given) |  | inactive | inactive | 26% |  |  |
| C=C(CCC1C(C)(O)CCC2C(C)(C)C(O)CCC12C)C(O)CO (stereo not given) |  | inactive | inactive | -7.14% |  |  |
| CC(C)n1cnc2c(-c3cnc(N)nc3)nc(N3CCOCC3)nc21 |  | inactive | inactive | 15.7% |  |  |
| COc1cc(NS(=O)(=O)c2ccc(N)cc2)nc(C)n1 |  | inactive | inactive | -15.9% |  |  |
| C/C(=C\CO)CC/C=C(\C)C(=O)O[C@H]1[C@H](OC2OC=C(C(=O)O)C3CCC(C)(O)C23)O[C@H](CO)[C@@H](O)[C@@H]1O (stereo not given in full) |  | inactive | inactive | -22.3% |  |  |
| COc1c(/C=C/C(C)(C)O)ccc2c1C(=O)OCc1cc(C)cc(O)c1O2 |  | inactive | inactive | -12.5% |  |  |
| OC[C@H]1O[C@@H](n2cnc3c(NCc4ccc(O)cc4)ncnc32)[C@H](O)[C@@H]1O |  | inactive | inactive | 13.7% |  |  |
| CC1(C)CC[C@]2(C(=O)O)CC[C@]3(C)C(=CCC4[C@@]5(C)CCC(O[C@@H]6OC[C@H](O)[C@H](O)[C@H]6O[C@@H]6O[C@H](CO)[C@@H](O)[C@H](O)[C@H]6O)[C@@](C)(CO)C5CC[C@]43C)[C@@H]2C1 (stereo not given in full) |  | inactive | inactive | 14.3% |  |  |
| CN(C)CC#CCCC(=O)C(O)(c1ccccc1)C1CCC1 (stereo not given) |  | inactive | inactive | 8.33% |  |  |
| C=CC(C)(C)C12C=C(OC)C(=O)N3C(C(C)C)C(=O)NC31N(OC)c1ccccc12 (stereo not given) |  | inactive | inactive | -9.16% |  |  |
| CCOc1cccc(NC(=O)c2ccc(N3CCCC3)c(C(F)(F)F)c2)c1 |  | inactive | inactive | 5.67% |  |  |
